Results reported in PubChem BioAssay (EPA / NIEHS).
Activity calls are given as the source filed them. The calls were made as follows: active = hit-call score of the fitted dose curve at least 0.9, where 1 is the maximum; inactive = score below 0.9.

Experiment: APR_HepG2_NuclearSize_72hr: Apredica 72-hour HepG2 Assay for Nuclear Size (AID 2282925)
Details: high-content imaging, actives raise or lower the signal
Procedure: APR_HepG2_72hr is a cell-based, multiplexed-readout assay that uses HepG2, a human liver cell line, with measurements taken at 72 hours after chemical dosing in a 384-well plate.APR_HepG2_NuclearSize_72hr is one of 10 assay component(s) measured or calculated from the APR_HepG2_72hr assay. It is designed to make measurements of cell phenotype, a form of morphology reporter, as detected with fluorescence intensity signals by HCS Fluorescent Imaging technology.Data from the assay component APR_HepG2_NuclearSize_72hr was analyzed into 1 assay endpoint. This assay endpoint, APR_HepG2_NuclearSize_72hr, was analyzed with bidirectional fitting relative to DMSO as the negative control and baseline of activity. Using a type of morphology reporter, measures of all nuclear dna for gain or loss-of-signal activity can be used to understand the signaling at the nuclear-level. Furthermore, this assay endpoint can be referred to as a primary readout, because this assay has produced multiple assay endpoints where this one serves a signaling function. To generalize the intended target to other relatable targets, this assay endpoint is annotated to the cell morphology intended target family, where the subfamily is organelle conformation.
Cells were treated with dimethyl sulfoxide (DMSO) as a solvent control at a final concentration of 0.5% v/v or with compounds in DMSO with a resulting final DMSO concentration of 0.5% v/v. Compound treatment was done at concentrations of 0.39, 0.78, 1.56, 3.12, 6.24, 12.5, 25, 50, 100, and 200 uM in duplicate on each plate. Cells were treated with compounds for 1, 24, or 72 hr. Carbonyl […] m-chloro-phenylhydrazone (CCCP) and taxol were used as positive controls for mitochondrial function and cytoskeletal stability, respectively; DMSO served as the negative control for this experiment. Cells were fixed by the direct addition of 50 uL formaldehyde in Hank's Balanced Salt Solution (HBSS) to a final concentration of 3.7%. After incubation in the fixation medium for 30 min at room temperature (293-298 K), cells were rinsed twice with HBSS and treated with cell permeabilization buffer (16 uL of 0.5% Triton X-100) for 10 min at room temperature (293-298 K) before labeling. For mitochondrial membrane potential and mitochondrial measurements, pre-fixed cells were incubated with 50 uL of MitoTracker Red CMXRos (Invitrogen) at a concentration of 250 nM for 30 min before fixation. In the remaining cases, post-fixed cells were labeled by incubation with a multiplexed mixture of primary antibodies in HBSS for 60 min at room temperature (293-298 K) to detect immunoreactivity of c-Jun (1:500), phospho-histone H3 (1:100), phospho-histone H2A.x (1:200), p53 (1:400), alpha-tubulin (1:200) and Hoechst 33342 (2 ug/mL). Cells were labeled for multiplexed imaging on two separate plates: a) Hoechst 33342, MitoTracker Red, phospho-histone H3, and alpha-tubulin, and b) Hoechst 33342, phospho-histone H2A.x, and c-Jun. A final rinse with HBSS (50 uL) was performed before analysis. The primary and secondary antibodies for the proteins were phospho-histone H3 (rabbit anti-phospho-histone H3 and FITC-donkey anti-rabbit IgG), phospho-histone H2A.x (mouse anti-phospho-histone H2A.x and FITC-donkey anti-mouse IgG), c-Jun (rabbit anti-phospho-c-Jun and Cy3-donkey anti-rabbit IgG), p53 (sheep anti-p53 and Cy5-donkey anti-sheep IgG), alpha-tubulin (mouse anti-alpha-tubulin and Cy5-donkey anti-mouse IgG). These antibodies are available as the CellCiphr HepG2 assay kit (Millipore).Digital images of each well were captured using a Cellomics ArrayScan VTI (Thermo Scientific Cellomics) (0.8 NA objective, 0.63x optical coupler, and XF-93 filter set) at 20x magnification. The images were acquired using the autofocus feature of the ArrayScan instrument, which entails the following steps. First, the camera focuses on channel 1 (Hoechst 33342), where nuclei are identified. Second, a Z offset of 1 um is used for capturing mitochondria (MitoTracker Red). […]

| Compound | outcome | AC50 |
| --- | --- | --- |
| Nc1nc(Cl)nc2c1ncn2[C@H]1C[C@H](O)[C@@H](CO)O1 | inactive |  |
| CCCC[C@H]1CN(CC2CCOCC2)C(=O)OC12CCN(C1(C)CCN(C(=O)c3c(C)ncnc3C)CC1)CC2 | inactive |  |
| Cc1c(C)c2c(c(C)c1O)CCC(C)(COc1ccc(CC3SC(=O)NC3=O)cc1)O2 (stereo not given) | inactive |  |
| CC1=C(C)S(=O)(=O)CCS1(=O)=O | inactive |  |
| CCOCCOCCO | inactive |  |
| CN(C)C(=O)NC1(c2ccccc2)CCN(CCC[C@]2(c3ccc(Cl)c(Cl)c3)CCCN(C(=O)c3ccccc3)C2)CC1 | inactive |  |
| CCCCC(CC)COP(=O)(OCC(CC)CCCC)OCC(CC)CCCC (stereo not given) | inactive |  |
| Cc1ccc(C(C)(C)C)c(O)c1 | inactive |  |
| CCCCOC(=O)CCCCC(=O)OCCCC | inactive |  |
| CCCCCCC(C=O)=Cc1ccccc1 | inactive |  |
| CC(=O)CC(c1ccccc1)c1c(O)c2ccccc2oc1=O (stereo not given) | inactive |  |
| COC(=O)CCC(=O)OC | inactive |  |
| OCC(O)CO | inactive |  |
| CCCCCCC(CCCCCCCCCCC(=O)OCC(COC(C)=O)OC(C)=O)OC(C)=O (stereo not given) | inactive |  |
| O=C1NC(=O)C(c2ccccc2)(c2ccccc2)N1 | inactive |  |
| Cc1cc(SC2=C(O)C[C@@](CCc3ccc(N)cc3)(C(C)C)OC2=O)c(C(C)(C)C)cc1CO | inactive |  |
| C#CC(O)C(CC)CCCC (stereo not given) | inactive |  |
| O=C1c2c(O)cccc2Cc2cccc(O)c21 | inactive |  |
| CCCCCCCCCCCCCCOS(=O)(=O)O | inactive |  |
| CCc1nc(N)nc(N)c1-c1ccc(Cl)cc1 | inactive |  |

| Compound | outcome | AC50 |
| --- | --- | --- |
| O=NO | inactive |  |
| CCC(C)N(C)C(=O)c1cc2ccccc2c(-c2ccccc2Cl)n1 (stereo not given) | inactive |  |
| CC(C)(O)c1ccc(CNC(=O)c2cccnc2Oc2ccc(F)cc2)cc1 | inactive |  |
| O=[Si]=O | inactive |  |
| Oc1ccc(O)cc1 |  | 67.8 µM (active) |
| C=CCc1ccc(OC)c(OC)c1 | inactive |  |
| CC(C)COC(=O)CCCCC(=O)OCC(C)C | inactive |  |
| OCC(CO)n1cnc(-c2ccc(F)cc2)c1-c1ccnc(Oc2ccccc2)n1 | inactive |  |
| Cc1cc(Cc2ccc(N)c(C)c2)ccc1N | inactive |  |
| CC(C)(C)c1ccccc1 | inactive |  |
| CCCCCCCC(=O)OC | inactive |  |
| COC(=O)CCCC(=O)OC | inactive |  |
| CCCC(=O)O | inactive |  |
| NC1CCCCC1 | inactive |  |
| S=c1[nH]c2ccccc2s1 | inactive |  |
| CCCCc1nc2cccnc2n1Cc1ccc(-c2ccccc2-c2nnn[nH]2)cc1 | inactive |  |
| Nc1nc(=S)c2[nH]cnc2[nH]1 | inactive |  |
| N[C@@H](Cc1c[nH]c2ccccc12)C(=O)O | inactive |  |
| Cc1ccc(-c2cc(C(F)(F)F)nn2-c2ccc(S(N)(=O)=O)cc2)cc1 | inactive |  |
| O=C(O)c1[nH]n(-c2ccc(S(=O)(=O)O)cc2)c(=O)c1N=Nc1ccc(S(=O)(=O)O)cc1 | inactive |  |
